Consider 40 molecules from PubChem BioAssay AID1259240 (Keith Lab, Institute of Cancer Science, University of …, 2017).

Values without a mark were called inactive. Calls of active or inactive are those of the source. Cut-off read from the data, not from the text of the source: active = fold change mostly below about -2 (no sharp cut-off); inactive = mostly above about -1.8.

This test in a line: TERT promoter activity modulators, primary screen, cell-based, luciferase reporter, human (AID 1259240). Conditions: A2780 TERT promoter luciferase reporter, 16 h; at 20 µM, fold versus average of vehicle-only wells. On the technique in general: A reporter such as luciferase makes a cellular process visible.
In the case of `c1ccc2c(NCCCN3CCOCC3)c3c(nc2c1)CCCC3`, the fold change was -1.45.

Take `Cc1csc(NC(=O)C2CCCN(S(=O)(=O)c3c(C)[nH]c(=O)[nH]c3=O)C2)n1` (stereo not given): the fold change is -1.1.

On to `Cc1c(NC(=O)c2cc(C3CC3)on2)c(=O)n(-c2ccccc2)n1C`, for which the fold change was -1.33.

As to `Cc1c(/C=C2/SC(=S)N(CC(=O)O)C2=O)c2ccccc2n1C`, the fold change was 1.33.

Consider `COc1ccc2cc3c(N)nn(C(=O)Cn4nc([N+](=O)[O-])c(Br)c4C)c3nc2c1`, for which the fold change is -1.45.

On to `O=C(NC1CCCCC1)C(=O)c1c(-c2ccccc2)cc2ccccn12`, for which the fold change was 1.24.

For the molecule `Cn1c(=O)cc(SCC(=O)Nc2nc3ccccc3[nH]2)c2ccccc21`, the fold change is -1.01.

For `CCOc1cc2c(cc1OCC)C(c1ccc(Br)cc1)CC(=O)N2` (stereo not given), the fold change was 1.18.

With `CC1CCC(NC(=O)C(=O)Nc2ccc3nc4n(c(=O)c3c2)CCCCC4)CC1` (stereo not given), the fold change is 1.

For the molecule `CCCn1c(OC)nc2c1c(=O)n(C)c(=O)n2C`, the fold change is -1.58.

Regarding `Cc1nc(SCC(=O)NCC2CCCO2)c2c(=O)n(C)c(=O)n(C)c2n1` (stereo not given), the fold change is 1.01.

Take `Clc1ccc(CNc2ccc3nncn3n2)cc1`: the fold change is -1.3.

With `c1ccc(CNc2nc3ccccc3n3cnnc23)nc1`, the fold change was 1.11.

For the molecule `COc1ccc(Cl)cc1N1CC(O)=C(c2nc3ccccc3c(=O)[nH]2)C1=N`, the molecule was called inactive.

`CCOC(=O)C1CCCN(c2c(NCCN(C)C)c(=O)c2=O)C1` (stereo not given): the fold change is 1.36.

In the case of `C=CCn1c(Oc2ccccc2Cl)nc2c1c(=O)n(C)c(=O)n2C`, the fold change was -2.84 (active).

Consider `O=C(Nc1ccc(F)cc1)C(=O)Nc1ccc2nc3n(c(=O)c2c1)CCCCC3`, for which the fold change was -1.07.

In the case of `Cc1nnc2ccc(N3CCC(C(N)=O)(N4CCCCC4)CC3)nn12`, the fold change was -1.03.

As for `COCCN1C(=O)C(=O)/C(=C(\O)c2ccc(C)cc2)C12C(=O)N(C)c1ccccc12` (stereo not given), the fold change was -1.06.

As for `CCOC(=O)CCCSc1nc2sc(C)c(C)c2c(=O)[nH]1`, the fold change is -3.49 (active).

`O=C(CSc1nc(-c2ccco2)cc(C(F)(F)F)n1)N1CCc2ccccc21`: the fold change is -1.91.

Turning to `Cc1cccc(CNc2nc(N)n(-c3ccccc3)n2)c1`, the fold change is 1.27.

For `COc1cc(Nc2nnc(Cc3ccncc3)c3ccccc23)cc(OC)c1OC`, the fold change was -1.31.

As to `CCN(CC)C(=O)c1sc(N2C(=O)Nc3ccccc3N2O)c(C(=O)OC)c1C`, the fold change is 1.14.

With `CCOC(=O)C1=C(CS(=O)(=O)c2ccccc2)NC(=O)NC1c1cc(OC)c(OC)cc1OC` (stereo not given), the fold change was 1.83.

Regarding `CCCCNC(=O)CCN1C(=O)c2ccccc2S1(=O)=O`, the fold change is -1.02.

For `COc1ccc(Nc2nc(N)nc(CSc3nccn3C)n2)cc1`, the fold change is 1.57.

As for `CC1CCN(S(=O)(=O)c2ccc3c(c2)N(CC(=O)NCCN2CCCC2)C(=O)CO3)CC1`, the fold change is -1.01.

For `O=C(Nc1ccc2nc3n(c(=O)c2c1)CCCCC3)C(=O)N1CCOCC1`, the fold change was 1.01.

`CC(C)n1cnc2cc(NCc3ccncc3)ccc21`: the fold change is -2.71 (active).

As to `O=C1Nc2ccccc2N(O)N1c1cc(-c2cccc(Cl)c2)no1`, the fold change is 1.45.

As to `CCCCN1C(=O)/C(=C2\SC(N3CCCCC3)=NC2=O)c2ccccc21`, the fold change is -8.65 (active).

As for `C=CCOc1ccc(/C(O)=C2/C(=O)C(=O)N(CC3CCCO3)C23C(=O)N(C)c2ccccc23)cc1` (stereo not given), the fold change is -1.41.

On to `CCOC(=O)Cn1c(=O)oc2cc(S(=O)(=O)Nc3ccc(F)cc3)ccc21`, for which the fold change is -1.03.

`N=c1n(CCN2CCOCC2)c2ccccc2n1CC(O)c1ccco1` (stereo not given): the fold change is -2.53 (active).

On to `Cc1[nH]n(-c2nc3ccccc3[nH]2)c(=O)c1C=Nc1ccc(F)cc1`, for which the call was inactive.

Consider `Cc1ccc(N2C(=O)c3n[nH]c(C)c3C2c2ccccc2Cl)cc1` (stereo not given), for which the fold change was -1.14.

Turning to `Cc1cc(C)n(-c2nc3ccccc3n3nnnc23)n1`, the fold change is 1.46.

With `C=CCNc1nc2c(c(=O)[nH]c(=O)n2C)n1CCOc1ccccc1`, the fold change was -1.07.

As to `CN(C)CCNC(=O)C(=O)Nc1ccc2nc3n(c(=O)c2c1)CCCCC3`, the fold change is 1.06.
